± gives the standard deviation of the averaged measurements. The full ranking holds about 25,000 sequences; the median of “ln(normalized median fluorescence intensity)” is about 8.6, and the highest 2% start at about 10. The sample holds the highest values, similar sequences and a random draw of the others, so the mix is not that of the screen.

The assay concerns PfAP2-EXP AP2 domain (GST-tagged). The assay can be described thus: gcPBM binding intensity (ln(normalized median fluorescence intensity)); higher = stronger DNA binding. A digest of the protocol: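 An Agilent 4 × 180k array carrying primer-extended double-stranded 36-bp intergenic genomic probes and negative controls received GST-tagged P. falciparum DNA-binding domains expressed in E. coli, about 25 μg on average, for 1 h. The binding buffer contained 1× PBS, 1% milk, 0.2 mg/ml BSA, 0.5% salmon testes DNA and 0.03% Triton X-100. Binding intensity is the top Masliner-normalised natural-log median intensity across replicate spots of either probe orientation, read after Alexa488 anti-GST antibody staining and a 488 nm scan.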
For “ATATTTACCACTGTATGTACATATATAAAATATATC [XGTACX_site6373]”, the “gcPBM binding intensity (ln)” value was determined as 8.81 ± 0.18.

On to “AAAAAAAAAAGAAAAAGTACATACATACATATATAT [XGTACX_site6405]”, for which the “gcPBM binding intensity (ln)” value was 8.46 ± 0.36.

On to “ATTTTTTTGTTAATTTGTACATAAAATTTTATTTTA [XGTACX_site7007]”, for which the “gcPBM binding intensity (ln)” value was 8.72 ± 0.42.

With TTTTTTAAATTTAAAGTGCATTATTATATATTTGTA, the “gcPBM binding intensity (ln)” value is 8.65 ± 0.15.

Regarding “TACAAATATATATGCACACACATATATGTATATGTG [CACACA_site3075]”, the “gcPBM binding intensity (ln)” value stood at 8.65 ± 0.26.

Turning to “CTTTTTTTTTTGGGGGTGCATGCAAGACATATATTT [GTGCAC_site9660]”, the “gcPBM binding intensity (ln)” value amounted to 10.51 ± 0.028.

On to “ATTACAAAAAAAAAAAAAAAAAAAAAAAAAAAAAAA [CACACA_negctrl_site448]”, for which the “gcPBM binding intensity (ln)” value came to 7.95 ± 0.33.

On to AGAGGGGAAAACATGATGCACTAGTATAACCAAGAA, for which the “gcPBM binding intensity (ln)” value was found to be 9.22 ± 0.34.

Consider GCCAATAAAGATGTGGTGCATTATATATATATATAT, for which the “gcPBM binding intensity (ln)” value worked out at 10.3 ± 0.23.

As to ATACTTTTATTTTTGGTGCATATATCATGTAGACGT, the “gcPBM binding intensity (ln)” value turned out to be 9.025 ± 0.035.

With “ACACACATATATACATGTACATATATATATATATAT [XGTACX_site451]”, the “gcPBM binding intensity (ln)” value worked out at 10.1 ± 0.3.

“ATATATATTATATATTGTACATATTATATTCATTAT [XGTACX_site1766]”: the “gcPBM binding intensity (ln)” value is 8.57 ± 0.3.

In the case of “ATATATATATATATATATATATATATATATAAGTGG [XGTACX_negctrl_site90]”, the “gcPBM binding intensity (ln)” value was found to be 9.94 ± 0.35.

“TTTTATTCCTATTTATTTATATTTTTGTCTTATATC [CACACA_negctrl_site125]”: the “gcPBM binding intensity (ln)” value turned out to be 8.8 ± 0.43.

Take “TATATATTATATATATGTACATATTGTTGTGTATAT [XGTACX_site767]”: the “gcPBM binding intensity (ln)” value came to 8.63 ± 0.29.

Take “AAATTCATATGAATTTGTACGGACATAAATATCTTC [XGTACX_site1838]”: the “gcPBM binding intensity (ln)” value came to 8.62 ± 0.33.

As to “AGGATACACGGACACACACACATATAGATTTATATA [CACACA_site6552]”, the “gcPBM binding intensity (ln)” value came to 8.59 ± 0.52.

“GTTTTTTTTATATATTGTACAAATAATATATTATAT [XGTACX_site29]”: the “gcPBM binding intensity (ln)” value is 9.02 ± 0.37.

For “TACATACACAGACACACACACATATATATATATATA [CACACA_site3557]”, the “gcPBM binding intensity (ln)” value worked out at 10.2 ± 0.2.

With “GATTATATTATATATTAAATATAAATATGTATTATA [TGCATGCA_negctrl_site66]”, the “gcPBM binding intensity (ln)” value worked out at 8.04 ± 0.42.

“ATTTATTATATATACACACATACATATATATATATA [CACACA_site2159]”: the “gcPBM binding intensity (ln)” value came to 9.91 ± 0.42.

For “ATATATATATAGTGCACACATATAAAATATATATAA [CACACA_site2745]”, the “gcPBM binding intensity (ln)” value amounted to 9.9 ± 0.071.

In the case of “TTTTTTTTTTTTTTTTTTTTTTTTTTTTTTTGGGGG [CACACA_negctrl_site1570]”, the “gcPBM binding intensity (ln)” value amounted to 9.13 ± 0.49.

As for “ATATAAATAAAAAAAAGTACATAATATATAAAAATA [XGTACX_site3065]”, the “gcPBM binding intensity (ln)” value was determined as 8.72 ± 0.33.

In the case of “TATATATATTTATGTACACACATATATACCTTTCAT [CACACA_site5479]”, the “gcPBM binding intensity (ln)” value is 8.74 ± 0.23.

As to “AAAAAATGTTAAAAAAGTACTTTCTTTATTTAATAA [XGTACX_site2908]”, the “gcPBM binding intensity (ln)” value was 8.07 ± 0.4.

Turning to “TTATTTATTTATTGTTGTACACAAAATGATTCTTAA [XGTACX_site6480]”, the “gcPBM binding intensity (ln)” value came to 8.7 ± 0.2.

“AATTAAATATTATAAACACACATATAGATTATTTTT [CACACA_site6538]”: the “gcPBM binding intensity (ln)” value is 8.17 ± 0.49.

“TATATATATAAATACACACACACAAAAAAAAAAAAA [CACACA_site4930]”: the “gcPBM binding intensity (ln)” value is 8.6 ± 0.34.

Take “TATAATAAAATATTTTGTACGTATATTTTAATATTT [XGTACX_site2582]”: the “gcPBM binding intensity (ln)” value amounted to 8.32 ± 0.45.

Turning to “ATAAAAAAAAATAGCACACATAAATATATTATATAT [CACACA_site767]”, the “gcPBM binding intensity (ln)” value came out at 8.66 ± 0.35.

In the case of “TTAACCTTTATATAATACGTATCATCCTCATATATA [CACACA_negctrl_site86]”, the “gcPBM binding intensity (ln)” value was found to be 8.95 ± 0.61.

Regarding “AAAAAAAAATGAAAAGAAAAAAAAAGAAAAAAGGGA [CACACA_negctrl_site287]”, the “gcPBM binding intensity (ln)” value was determined as 8.61 ± 0.67.

With “TTATAAAAAAAAAAAAAAAATATATATATATATATA [XGTACX_negctrl_site592]”, the “gcPBM binding intensity (ln)” value was determined as 10.3 ± 0.13.

For the sequence “AATTAATGGTTAAAGGTGCACAATACATATATTACA [GTGCAC_site9943]”, the “gcPBM binding intensity (ln)” value was 9.57 ± 0.45.

With “TACGATGTTTTAAAATGTACATAAAAGTCACATAAG [XGTACX_site3297]”, the “gcPBM binding intensity (ln)” value turned out to be 8.52 ± 0.34.

As to “ATTGGACTATAAATAGGTACACATATATATATATAT [XGTACX_site7562]”, the “gcPBM binding intensity (ln)” value was found to be 10.4 ± 0.33.

Turning to TTACATACAATTGGTGTGCACATATATATATATATA, the “gcPBM binding intensity (ln)” value came out at 10.3 ± 0.33.

Regarding “TACAATTCGTAATACACACACATATATATATATATT [CACACA_site3751]”, the “gcPBM binding intensity (ln)” value was 8.62 ± 0.36.

“AATAATGTATGAAATAAACACACAAGTAAGTACATA [CACACA_site8776]”: the “gcPBM binding intensity (ln)” value is 8.85 ± 0.39.

As for “AATAAAATATAAACATTATATATATATATATATATA [GTGCAC_negctrl_site58]”, the “gcPBM binding intensity (ln)” value amounted to 10.3 ± 0.38.

As for “TATATATATAACAGAATGCACTTTATATGTTCATAT [GTGCAC_site9880]”, the “gcPBM binding intensity (ln)” value came out at 8.94 ± 0.14.

As to “TAATATAACAAAAAAATAAAATAAAATAAAAAATAA [CACACA_negctrl_site109]”, the “gcPBM binding intensity (ln)” value was 8.4 ± 0.41.

For the sequence “TGTCATTTAATTTTTTGTACGAAAAAAACATATAAA [XGTACX_site4952]”, the “gcPBM binding intensity (ln)” value was determined as 8.6 ± 0.24.

Take TTTAATAATATTTAGGTGCTATATATTATATGTATA: the “gcPBM binding intensity (ln)” value stood at 8.32 ± 0.21.

As to “AAACAAAATATGGTTCATGAGCAAAAGTTTATTTTG [XGTACX_negctrl_site531]”, the “gcPBM binding intensity (ln)” value is 8.69 ± 0.47.

Turning to “TATAAATAGATATATACACACTTGTGCAGAATATTA [CACACA_site7112]”, the “gcPBM binding intensity (ln)” value was 8.63 ± 0.25.

For “TATATATATATATATTGTACATATTAATATTAGAAA [XGTACX_site8923]”, the “gcPBM binding intensity (ln)” value stood at 10.1 ± 0.39.

“ATATATATATATATATGTACACAGGACAATAATCCT [XGTACX_site6383]”: the “gcPBM binding intensity (ln)” value came to 10.2 ± 0.33.

As to “AAACATAAGAAACACACACACATATATATATATATA [CACACA_site3642]”, the “gcPBM binding intensity (ln)” value is 10.1 ± 0.35.

Consider “GATATTACGTGTTTGGTATTTTTTGATGTTAATAGG [CACACA_negctrl_site105]”, for which the “gcPBM binding intensity (ln)” value was determined as 8.8 ± 0.52.

With “TAGTTACCTTAATATTGTACTTTTCTTTCATATATG [XGTACX_site1309]”, the “gcPBM binding intensity (ln)” value worked out at 8.82 ± 0.38.

Regarding “ATATAAATAAAAAAAAAAAAAAAAAAAAAAAAAAAA [CACACA_negctrl_site972]”, the “gcPBM binding intensity (ln)” value was 8.01 ± 0.43.

“CATATTCCCCCCCACACACACACACCCATACATACC [CACACA_site2303]”: the “gcPBM binding intensity (ln)” value was found to be 11.1 ± 0.18.

For “ATTATATATACATATACACACATACGTACATACATA [CACACA_site9194]”, the “gcPBM binding intensity (ln)” value is 8.8 ± 0.4.

Take “TTATATGCATAAAAACGTACAAAAATGTATTCATGT [XGTACX_site2215]”: the “gcPBM binding intensity (ln)” value came to 8.71 ± 0.38.

As for “GTTACATACATATACACACACATATATATATATATA [CACACA_site901]”, the “gcPBM binding intensity (ln)” value turned out to be 9.99 ± 0.35.

For the sequence “CTGTGTTTTGGTTGTACACACGCTACATTCTATATT [CACACA_site2698]”, the “gcPBM binding intensity (ln)” value is 9.16 ± 0.28.

The values are drawn from the supplement of paper PMC11417369.
